Measurements taken from paper PMC5540273 (PLoS ONE, 2017).

Legend:
Conditions in all cases: concentration: 1 μM, replicates: in singlicate; n = 1
[1] = system: T1, YANK2
T1 construct: gene STK32B

[2] = system: T2, YANK3
T2 construct: gene STK32C

[3] = system: T3, YES
T3 construct: gene YES1

[4] = system: T4, YSK1
T4 construct: gene STK25

[5] = system: T5, YSK4
T5 construct: gene MAP3K19

[6] = system: ZAK
[7] = system: ZAP70
[8] = system: T6, p38-alpha
T6 construct: gene MAPK14

[9] = system: T7, p38-beta
T7 construct: gene MAPK11

[10] = system: p38-delta
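Also: KINOMEscan kinase panel screen.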

SMILES	%Inh [1] [%]	%Inh [2] [%]	%Inh [3] [%]	%Inh [4] [%]	%Inh [5] [%]	%Inh [6] [%]	%Inh [7] [%]	%Inh [8] [%]	%Inh [9] [%]	%Inh [10] [%]
COc1ccc(CSc2nnc(-c3ccc4c(c3)CCO4)o2)cc1	0	0	0	0	0	0	0	0	0	23
c1ccc(-c2ccnc3[nH]ccc23)cc1 [SB-693578]	0	8	14	1	93.5	25	55	3	0	39
Cc1cccc2c(-c3ccncn3)c(-c3ccc(F)cc3)nn12 [GW515532]	41	18	0	8	16	9	20	91.6	1	15
COC(=O)C(NC(=O)NC1CCN(c2ccnc(Nc3ccc(F)cc3)n2)C1)c1ccccc1 (stereo not shown) [GSK1379712]	0	0	0	14	32	0	4	12	0	37
CC(=O)c1cccc(NC(=O)NC2CCN(c3ccnc(Nc4ccc(F)cc4)n3)C2)c1 (stereo not shown) [GSK1379710]	0	6	0	0	20	9	0	30	0	14
Cc1ccc(NC(=O)Nc2ccc(Cl)cc2)cc1-c1ccc(C(=O)Nc2ccncc2)cc1 [GSK1398472]	4	0	17	15	56	64	7	72	34	42
COc1cc2ncnc(Nc3cccc(Br)c3)c2cc1OC.Cl [GI230329]	0	13	3	4	63	12	0	47	0	46
COc1ccc(CSc2nnc(-c3ccc4ncsc4c3)o2)cc1C(F)(F)F	11	0	0	11	70	0	11	0	10	0
Cn1cncc1C(=O)NC1CCN(c2ccnc(Nc3ccc(F)cc3)n2)C1 (stereo not shown) [GSK1379717]	4	0	12	0	38	100	43	0	0	5
O=C(Nc1n[nH]c2nc(-c3cccs3)c(Br)cc12)C1CC1 [SB-735297]	11	0	8	0	95.3	30	0	4	2	0
CC(C)c1cc(-c2ccc3c(N)n[nH]c3c2)nc(N)n1 [GSK2250882]	0	19	16	14	33	11	0	9	0	18
Cc1ccc(NC(=O)c2ccc(Cl)cc2)cc1-c1ccc(C(=O)Nc2ccncc2)cc1 [GSK1398467]	10	17	18	0	40	17	6	65	29	27
Cc1nccc(-c2c(-c3ccc(F)cc3)ncn2CCCN2CCOCC2)n1.Cl [SB-282975]	0	5	18	0	22	28	25	61	26	0
NS(=O)(=O)c1cccc(N/C=C2\C(=O)Nc3ccc(S(=O)(=O)Cc4c(Cl)cccc4Cl)cc32)c1 [GSK398099]	0	12	22	0	39	4	20	0	0	27
COc1nccc(-c2c(-c3ccc(F)cc3)ncn2CCCN2CCOCC2)n1 [SB-282852]	0	0	0	0	0	11	31	81	62	0
Cc1ccc(NC(=O)Nc2ccc(Cl)c(C(F)(F)F)c2)cc1-c1ccc(C(=O)Nc2ccncc2)cc1 [GSK1398470]	0	10	7	0	72	59	0	95.9	96.2	0
CNCc1ccc2nc(NC(=O)c3ccc(C(C)(C)C)cc3)cn2c1	22	3	0	7	30	3	15	83	0	0
Fc1ccc(-c2nc[nH]c2-c2ccncc2)cc1 [SB-217360]	28	0	0	0	22	0	0	97.9	21	0
COC(=O)c1cccc(NC(=O)NC2CCN(c3ccnc(Nc4ccc(OC)cc4)n3)C2)c1 (stereo not shown) [GSK1379746]	0	8	13	0	22	0	0	3	0	6
Cn1cncc1-c1cc2c(Nc3ccc(OCc4ccccc4)cc3)ncnc2cn1 [GW281179]	0	15	19	4	27	43	20	0	0	52
Nc1nccc(-c2c(-c3ccc(F)cc3)ncn2C2CCN(Cc3ccccc3)CC2)n1 [SB-219980]	64	30	0	0	34	0	21	99.7	18	0
Cn1cnc2c(N)ncnc21 [SKF-97623]	0	0	0	0	0	0	12	0	0	4
COC(=O)c1cccc(NC(=O)NC2CCN(c3ccnc(Nc4ccc(F)cc4)n3)C2)c1 (stereo not shown) [GSK1379725]	0	0	8	0	8	2	0	0	0	51

SMILES	%Inh [1] [%]	%Inh [2] [%]	%Inh [3] [%]	%Inh [4] [%]	%Inh [5] [%]	%Inh [6] [%]	%Inh [7] [%]	%Inh [8] [%]	%Inh [9] [%]	%Inh [10] [%]
Nc1cccc(-c2ccc3c(N)n[nH]c3c2)n1 [GSK2192730]	0	0	0	26	83	10	3	8	0	22
CCc1ccc(-c2ccc3c(c2)-c2n[nH]cc2S(=O)(=O)N3C)cc1	0	0	0	0	0	5	3	0	0	0
FC(F)(F)c1ccccc1-c1cc(-c2c[nH]nc2-c2ccccn2)ccn1 [GW679396]	18	13	0	0	0	0	0	95.4	18	17
CC(C)c1ccc(O)cc1Nc1ccnc2ccc(C(F)(F)F)cc12 [GW482059]	2	0	0	0	73	9	0	0	0	1
CCn1c(-c2ccccc2)nc2cnccc21 [SB-733416]	0	32	4	0	0	7	0	0	0	56
CNc1cc(-c2ccc3c(N)n[nH]c3c2)nc(N)n1 [GSK2224810]	8	0	0	6	58	0	0	23	0	38
COc1ccc(CSc2nnc(-c3ccc4nccn4c3)o2)cc1C(F)(F)F	8	0	0	14	92.3	0	0	4	21	0
Cc1ccc(-c2nc(Nc3ccncc3)c3ccccc3n2)s1 [GSK189015]	12	28	5	0	0	0	0	0	0	49
COc1ccc(Nc2nccc(N3CCC(NC(=O)C(C)c4ccc(Cl)cc4)C3)n2)cc1 (stereo not shown) [GSK1379735]	7	15	13	0	0	5	2	0	24	29
COc1ccc(-c2coc3ccc(-c4nnc(C)o4)cc23)cc1	9	9	0	1	0	0	18	0	14	0
O=c1cc(N2CCOCC2)nc2n(Cc3cccc(Cl)c3Cl)c3ccccc3n12 [GSK2299009]	0	29	17	21	3	5	0	12	1	16
CS(=O)(=O)CCNCc1nc(-c2ccc3ncnc(Nc4ccc(OCc5ccccc5)c(Cl)c4)c3c2)cs1.Cl [GW582764]	0	40	7	0	30	5	0	0	0	37
CNc1nc(-c2ccc3c(N)n[nH]c3c2)cc(N2C[C@@H](C(=O)NC3CCCCC3)OC[C@H]2C)n1 [GSK2375584]	2	22	14	5	15	0	0	23	0	42
CC(=O)c1c(C)c2cnc(Nc3ccc(N4CCNCC4)cn3)nc2n(C2CCCC2)c1=O	0	0	6	0	10	0	0	0	0	22
Fc1ccc(-c2nc3n(c2-c2ccncc2)CCS3)cc1 [GI98581]	5	21	0	0	5	4	0	98.4	14	14
Nc1ncnc2occ(-c3ccc4c(c3)CCN4C(=O)Cc3cc(F)ccc3F)c12 [GSK2645446]	0	0	0	4	66	0	0	0	0	24
CNC(=O)c1ccc(C)c(-n2c(C)cc(OCc3ccc(F)cc3F)c(Br)c2=O)c1	0	0	0	0	0	0	0		94.5	0
O=C(Nc1n[nH]c2nc(-c3ccco3)c(Br)cc12)C1CCN(Cc2ccccc2)C1.O=C(O)[C@H](O)[C@@H](O)C(=O)O (stereo not shown) [SB-742034]	9	0	12	0	56	0	35	13	15	7
Fc1ccc(-c2nn3cccc(F)c3c2-c2ccncc2)cc1 [GW475620]	46	12	5	0	14	25	3	97.6	16	21
Cc1ccc(NC(=O)Nc2ccccc2F)cc1-c1ccc(C(=O)Nc2ccncc2)cc1 [GSK1398477]	12	16	26	3	86	60	0	36	12	36
CCn1c(-c2c(N)noc2C)nc2cnccc21 [SB-737856]	0	17	19	58	44	30	0	0	0	16
O=C1NC(=O)C(c2ccc(Cl)cc2)=C1Nc1cccc(Cl)c1 [SB-317651]	0	0	0	0	0	16	5	13	0	5
COc1ccc(Nc2nccc(NCCNC(=O)Nc3cc(C)ccc3C)n2)cc1 [GSK1379899]	0	0	0	0	4	3	0	0	0	21

SMILES	%Inh [1] [%]	%Inh [2] [%]	%Inh [3] [%]	%Inh [4] [%]	%Inh [5] [%]	%Inh [6] [%]	%Inh [7] [%]	%Inh [8] [%]	%Inh [9] [%]	%Inh [10] [%]
Cc1c(Cn2c3ccccc3n3c(=O)cc(N4CCOCC4)nc23)cccc1C(F)(F)F [GSK2306394]	0	13	6	0	7	1	0	22	0	17
COc1ccc(Nc2nccc(N3CCC(NC(=O)c4cc5ccccc5s4)C3)n2)cc1 (stereo not shown) [GSK1379738]	6	0	17	7	47	60	0	20	0	42
COc1ccc2cc(-c3nc(-c4ccccc4C(C)C)[nH]c3-c3ccncc3)ccc2c1 [SB-660566]	62	53	25	31	45	31	0	3	2	44
CN1c2ccc(-c3ccc(C(N)=O)cc3)cc2-c2[nH]ncc2S1(=O)=O	0	0	0	0	0	5	5	0	4	38
CC(=O)c1c(C)c2cnc(Nc3ccn(C)n3)nc2n(C2CCCC2)c1=O	0	2	1	0	18	0	0	0	0	15
Cl.Cl.Cl.N#Cc1ccc(CCNc2nccc(-c3cccc(CN4CCNCC4)c3)n2)cc1 [GSK2137462]	0	3	6	0	10	10	0	0	0	49
O=C1NC(=O)C(c2ccc(Cl)cc2)=C1Nc1ccc(O)cc1 [SB-340867]	0	0	0	8	10	22	0	0	0	0
Cc1ccccc1Cn1ccn2c(=O)cc(N3CCOCC3)nc12 [GSK2269905]	0	7	19	16	28	0	0	0	0	7
Cc1ccccc1-c1cc(-c2c[nH]nc2-c2ccccn2)ccn1 [GW680061]	0	13	15	3	14	0	0	85	0	28
CS(=O)(=O)CCNCc1nc(-c2ccc3ncnc(Nc4ccc5c(cnn5Cc5ccccc5)c4)c3c2)cs1.Cl.Cl [GW569716]	0	0	21	0	36	0	0	4	0	18
COc1cccc(CNC(=O)NC2CCN(c3ccnc(Nc4ccc(F)cc4)n3)C2)c1 (stereo not shown) [GSK1379723]	0	14	8	0	28	100	0	0	0	43
Cc1cnc(N)c(/C=C/c2cncc(C(=O)NCCc3ccc(Cl)cc3Cl)c2)c1.Cl [GSK190937]	0	26	20	4	27	16	0	29	0	25
Cc1c(Cn2c(C)c(C)n3c(=O)cc(N4CCOCC4)nc23)cccc1C(F)(F)F [GSK2328680]	0	0	7	14	0	16	0	21	0	33
CC[C@@H]1CO[C@H](C(=O)Nc2ccccc2)CN1c1cc(-c2ccc3c(N)n[nH]c3c2)nc(NC)n1 [GSK2376236]	77	0	0	6	1	0	0	8	0	26
O=C(Nc1n[nH]c2cc(-c3ccsc3)ccc12)C1CC1 [SB-732932]	0	20	12	5	94.7	5	0	16	8	0
Cc1ccc(NC(=O)Nc2ccccc2)cc1-c1ccc(C(=O)Nc2ccncc2)cc1 [GSK1398471]	5	0	12	21	94.6	53	0	0	0	19
COc1ccc(Nc2nccc(N3CCC(NC(=O)C(C)c4ccc(Cl)cc4)CC3)n2)cc1 (stereo not shown) [GSK1379812]	2	1	0	0	0	0	0	1	0	27
COc1cccc(C2=C(Nc3cc(Cl)c(O)c(Cl)c3)C(=O)NC2=O)c1 [SB-390767]	0	4	19	0	30	0	0	0	0	39
CNc1nc(-c2ccc3c(N)n[nH]c3c2)cc(N2C[C@@H](C(=O)Nc3ccccc3)CC[C@H]2C)n1 [GSK2298859]	89	32	2	0	17	0	0	22	0	0
CSc1ccc(-c2nc3n(c2-c2ccncc2)CCC3)cc1 [SKF-105561]	6	0	7	0	7	3	0	51	7	0
COc1ccc(Nc2nccc(-c3ccc(NC(=O)c4cc5cc(F)ccc5[nH]4)cc3)n2)cc1 [GSK1229496]	0	0	0	0	8	6	0	4	0	43
O=C(Nc1n[nH]c2nc(-c3cccs3)c(Br)cc12)C1CCCC1 [SB-743341]	15	65	0	0	0	19	0	13	24	24
